Compound activity: PubChem, National Center for Advancing Translational Sciences (NCATS)
Shown are actives, neighbours in structure and some others; about 5.9% of the full set was active somewhere.
VP16 counter – Gal4-VP16 reporter inhibition counter-screen; Potency, µM (series often up to 53.6 µM), without a hit: at the top dose activity, negative = inhibition, usual class: inhibitors; AID 2546; actives 3.5% (n = 310,000); Drosophila S2 Gal4-VP16 UAS-luciferase, luminescence, 20 h;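 further: Gal4-VP16 expression switched on by copper sulfate through the metallothionein promoter; on the % scale 0 is the no-effect control and ±100 the full control effect; nearly all actives have a fitted effect of over 50% in size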
GLP-1R inv ag – inverse agonists of human GLP-1 receptor; HEK293 GLP-1R CRE-luciferase, luminescence, 24 h; GLP-1R form is constitutively active; actives 1.6% (n = 410,000); Potency, µM (highest dose often 38.3 µM), inactives show at the highest dose activity change, negative = inhibition, most hits filed as inhibitors; further: on the % scale 0 is the no-effect control and ±100 the full control effect; nearly all actives have a fitted effect of over 55% in size
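Stable HEK293 clone (constitutively active GLP-1R + cAMP-response luciferase); 200 cells/uL plated, 12 h pre-culture, compound 24 hr, 37 deg C/5% CO2; detection reagent 12 min RT; luminescence.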
HEK293 tox – cytotoxicity in counter-screen for GLP-1R inverse agonists | Potency, µM (highest dose often 38.3 µM), for inactives: at the top dose activity change, negative = inhibition, most hits filed as inhibitors | actives 0.13% (n = 410,000) | AID 624418 | HEK293 cAMP-luciferase reporter cells, luminescence, 24 h;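 further: loss of luciferase light is scored as toxicity; on the % scale 0 is the no-effect control and ±100 the full control effect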
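1536-well qHTS counterscreen of the MLSMR; 200 cells/uL, 12 h pre-incubation, 23 nL cpd, 24 h at 37 deg C 5% CO2, luciferase detection reagent, 12 min RT, luminescence. Inhibition = undesired.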
RORg inh – blocks mouse ROR gamma transcriptional activity; Potency, µM (highest dose often 53.6 µM), without a hit: top-dose activity change, negative = inhibition, hits mostly inhibitors; actives 5.4% (n = 310,000); P51450; AID 2551; Drosophila S2 Gal4-RORgamma UAS-luciferase reporter, 20 h; further: on the % scale 0 is the no-effect control and ±100 the full control effect; nearly all actives have a fitted effect of over 60% in size
Target sequence (P51450 whole entry, looked up, the tested form may be a part): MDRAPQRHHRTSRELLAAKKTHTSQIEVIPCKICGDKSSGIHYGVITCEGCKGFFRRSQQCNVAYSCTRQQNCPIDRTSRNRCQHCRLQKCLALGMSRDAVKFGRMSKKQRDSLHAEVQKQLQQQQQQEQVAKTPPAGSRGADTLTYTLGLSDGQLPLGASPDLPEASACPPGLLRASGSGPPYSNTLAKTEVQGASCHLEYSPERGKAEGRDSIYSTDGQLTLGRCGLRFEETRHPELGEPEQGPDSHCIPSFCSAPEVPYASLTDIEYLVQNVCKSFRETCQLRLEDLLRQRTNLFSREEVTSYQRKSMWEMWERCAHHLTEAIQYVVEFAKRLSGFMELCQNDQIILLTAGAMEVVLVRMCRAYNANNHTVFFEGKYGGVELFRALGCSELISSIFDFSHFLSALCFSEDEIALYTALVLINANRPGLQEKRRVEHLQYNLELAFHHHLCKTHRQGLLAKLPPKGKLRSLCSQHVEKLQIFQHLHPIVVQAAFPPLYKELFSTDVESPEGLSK
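Luminescence from a UAS-regulated Photinus luciferase reporter in stably transfected Drosophila Schneider cells is measured; decreased signal marks ROR gamma inhibition. Fusion expression is induced by 700 uM copper sulfate for 20 hr.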
GLP-1R agonist – agonists of human GLP-1 receptor; Potency, µM (series often up to 45.6 µM), for inactives: at the highest dose activation, actives largely listed as activators; P43220; HEK293 GLP-1R CRE-luciferase, luminescence, 4-6 h; cells express a hypersensitive GLP-1R form; actives 0.007% (n = 380,000); further: % of control where 0% means no effect
Starred values were filed as active, the others as inactive; u = inconclusive; x = not tested or not shown; [ ] = remark or other dose. The call rests on the fitted dose curve; in most records, active means well fitted curve in the direction sought with a large enough effect; inconclusive means small, poorly fitted or top-dose-only effect, or another doubt; inactive means no such curve, though single readings can be large; an effect the other way counts as inactive or inconclusive. Potency means the concentration at half of the fitted maximal effect.

SMILES	VP16 counter	GLP-1R inv ag	HEK293 tox	RORg inh	GLP-1R agonist
CC(C)CN(CC(C)C)C(=S)Nc1ccc(Cl)cc1	20µM*	u	u	4µM*	2%
COc1ccc(S(=O)(=O)/N=C2/C=CC(=O)C(C)=C2C)cc1	-4%	-6%	3%	-9%	2%
COc1ccc(C2C=C3CNS(=O)(=O)C3CC2OC(=O)c2cccs2)cc1 (stereo unspecified)	-4%	x	x	10%	x
O=C(O)COn1c(-c2ccc(Cl)cc2)nc2ccc(Cl)cc21	0%	17%	-4%	1%	1%
Cc1ccccc1CC1CCN(CCCNC(=O)Nc2ccccc2)CC1	0%	10µM*	-2%	-16%	-3%
Cc1ccc(C2=NNC3(CCOC(C)(C)C3)S2)cc1 (stereo unspecified)	7.9µM*	-9%	-12%	5.6µM*	4%
S=c1[nH]nc(CN2CCCC2)n1Cc1ccccc1	-8%	-24%	25%	11µM*	4%
CO[C@H]1COC(=O)CCC[C@H](C)[C@@H](OC)COC(=O)C/C=C\[C@@H]1C	-3%[10 µM]	x	x	2%[10 µM]	x
CCOC(=O)N1CCN(C(=O)c2ccc3c(=O)n(-c4ccc(F)cc4)c(=S)[nH]c3c2)CC1	-8%	0%	-6%	-11%	-3%
OC1CC2CCC(C1)N2CCCN1c2ccccc2Sc2ccc(Cl)cc21 (stereo unspecified)	x	2.8µM*	0%	x	9%
CCOC(=O)Cn1c(=O)n(CC2CCCO2)c2nc(-c3cccc(C)c3)nc(C(N)=O)c21 (stereo unspecified)	x	-20%	6%	x	-3%
CCOCCCNC(=O)c1[nH]c2cc(C)ccc2c1Sc1ccc(Cl)cc1	x	-9%	0%	x	x
COC(=O)N1C(C)=Cc2ccccc2C1C/C(C)=C/C(C)=O (stereo unspecified)	-9%	x	x	6%	x
CCOC(=O)N1CCN(S(=O)(=O)c2ccc(C(=O)Nc3nnc(CC)o3)cc2)CC1	u	1%	-1%	u	-1%
CC(=O)NCCNc1ncnc2ccc(-c3c(C)noc3C)cc12	u	x	x	11µM*	x
O=C(c1ccco1)N1CCC2(CCCN(C(c3ccccc3)c3ccccc3)C2)CC1	0%	x	x	37%	x
CCNC(=S)NNC(=O)c1ccccn1	u	-1%	-7%	8.9µM*	-2%
CCOC(=O)Cc1csc(NC(=O)c2csc3c2CCCC3)n1	-18%	-5%	-9%	13µM*	5%
COc1ccc(NC2=Nc3ccccc3N3C2=Nc2c(c(C)nn2-c2ccc(C)cc2)C3c2cccnc2)cc1 (stereo unspecified)	-4%	13%	-10%	3%	0%
O=C(N/N=C/c1ccc([N+](=O)[O-])o1)c1cc(-c2cccc(Br)c2)nc2ccccc12	u	u	-38%	3.2µM*	-4%
O=C(N/N=C/c1ccco1)C1COc2ccccc2O1 (stereo unspecified)	12%	1%	-1%	-2%	-2%
O=C(c1ccccc1O)N1N=C(c2ccccc2)CC1(O)C(F)(F)F (stereo unspecified)	u	u	u	8.9µM*	8%
O=c1c2ccccc2ncn1-c1ccc(Cl)cc1[N+](=O)[O-]	3%	u	-5%	22%	4%
c1cc(CN2CCCNCCNCCCNCC2)ccc1CN1CCCNCCNCCCNCC1	-18%	x	x	-26%	x
CC1=NN(C(=O)c2ccc(Cn3nc(C)cc3C)o2)C(O)(C(F)(F)F)C1 (stereo unspecified)	5.6µM*	-5%	-25%	6.3µM*	-5%
SMILES	VP16 counter	GLP-1R inv ag	HEK293 tox	RORg inh	GLP-1R agonist
C/C(=N\N=C1\NC(=O)C(CC(=O)Nc2ccc(C)c(Cl)c2)S1)C(C)(C)C (stereo unspecified)	-23%	11µM*	16%	21%	9%
O=C(COc1ccccc1Cl)NC(=S)Nc1ccc(CN2CCOCC2)cc1	-4%	0%	-2%	-9%	1%
O=C(Nc1ccc(N2CCOCC2)c(Cl)c1)c1ccc2c(c1)OCCO2	u	9%	0%	0.79µM*	7%
Oc1c(CN2CCOCC2)cc(COCc2ccccc2)c2cccnc12	0.089µM*	u	u	0.79µM*	5%
CCC1=C(c2ccc(C)cc2)S(=O)(=O)N=C1N1CCC(C(=O)NCc2ccc(N(C)C)cc2)CC1	x	-6%	4%	x	x
CC(Cc1cccs1)NC(=O)Nc1ccc(F)cc1 (stereo unspecified)	4%	u	1%	16%	12%
Cc1ccccc1-n1c(=S)[nH]c2nc3c(cc2c1=O)CCCC3	4.5µM*	22%	11%	1.3µM*	1%
CCCCCc1ccc(C)cc1O	u	x	x	-3%	4%
C=C1CCN(C(C(=O)NCc2ccc(Cl)c(Cl)c2)C(C)C)S(=O)(=O)c2ccccc21 (stereo unspecified)	-3%	x	x	11%	x
CCOc1ccc(NC(=O)CN2CC(c3ccccc3)CC2=O)cc1 (stereo unspecified)	10%	-19%	1%	u	6%
O=C1Nc2ccc([N+](=O)[O-])cc2OC1CCN1CCN(c2ccccc2)CC1 (stereo unspecified)	4%	11µM*	-22%	2%	0%
O=C(Nc1ccccc1)N1CC[C@@]2(CCCN(C(=O)c3cnccn3)C2)C1	-17%	x	x	-4%	x
Cc1cccc(CNc2ncnc3ccc(-c4c(C)noc4C)cc23)c1	13%	x	x	2µM*	x
CN1/C(=C\C(=O)Nc2cccc(Cl)c2)C(C)(C)c2ccccc21	u	5µM*	u	u	11%
CCCCCC(=O)/C=C/C=C\C/C=C\C/C=C\CCCC(=O)O	-2%	x	x	23%	x
Cc1ccccc1-c1nn(-c2ccc(F)cc2F)cc1CNCCN(C)C	2%	u	-3%	u	6%
CCNC(=S)N(Cc1ccco1)Cc1cc2cc(OCC)ccc2[nH]c1=O	u	3%	6%	18µM*	10%
O=[N+]([O-])c1ccc(Sc2nnnn2-c2ccccc2)nc1	u	u	u	3.5µM*	-5%
